# According to the supplement of paper PMC10042075:
# Values joined by “and” are separate entries in the source; they are usually repeats but may differ in a detail not shown here. Equal entries are not always repeated. Structures can show the parent of a compound that is named as a salt. ± gives the standard deviation of the averaged measurements.
# Tested on: LASCPC-01
# Test: cell viability relative to DMSO control (fraction); higher = less growth inhibition (more viable cells)
# Details: 2 µM; 72 h
# Procedure: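 High-throughput single-dose screen in the LASCPC-01 NEPC cell line in 384-well plates. Cells were treated with each compound at 2 µM for 72 h, and viability was read by CellTiter-Glo luminescence. Values are normalised to the DMSO control (compound/DMSO) from three replicates; only the 5-HT-related subset of the 7315-compound library is given.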
row,SMILES,cell viability
1,Cc1nccn1CC1CCc2c(c3ccccc3n2C)C1=O (stereo not given) [Ondansetron HCl],1.03
2,Cn1c(=O)cnn(CCCCN2CCN(c3ncccn3)CC2)c1=O [Eptapirone],0.947
3,COCCCN1CCC(NC(=O)c2cc(Cl)c(N)c3c2OCC3)CC1 [Prucalopride Succinat],1.1
4,Cn1ccc2cc3c(cc21)CCN3C(=O)Nc1cccnc1,1.06
5,CSc1ccc2c(c1)C(N1CCN(C)CC1)Cc1ccccc1S2 (stereo not given) [Methiothepin mesylate],1.03
6,CN(C)CCCN1c2ccccc2CCc2ccccc21 [Imipramine hydrochloride],1.13
7,O=C1[C@@H]2[C@H]3CC[C@H](C3)[C@@H]2C(=O)N1CCCCN1CCN(c2ncccn2)CC1 [Tandospirone citrate],0.477
8,CN(C)CCCN1c2ccccc2CCc2ccc(Cl)cc21 [Clomipramine HCl],0.826
9,O=C(CCCCCN1CCN(c2ccccc2-c2ccccc2)CC1)NC1CCCc2ccccc21 (stereo not given) [LP 12 hydrochloride hydrate],0.972
10,O=C1CCc2ccc(OCCCCN3CCN(c4cccc(Cl)c4Cl)CC3)cc2N1 [Aripiprazole],1.05
11,COCCCC/C(=N\OCCN)c1ccc(C(F)(F)F)cc1 [Fluvoxamine maleate],1.07 ± 0.028
12,COc1cc(N)c(Cl)cc1C(=O)OCCN1CCCCC1,0.718
13,CNS(=O)(=O)Cc1ccc2[nH]cc(CCN(C)C)c2c1 [Sumatriptan Succinate],0.971
14,CCCCCNC(=N)N/N=C/c1c[nH]c2ccc(OC)cc12 [Tegaserod maleate],0.531
15,CN1[C@@H]2CC[C@H]1CC(OC(=O)c1c[nH]c3ccccc13)C2 (stereo not given in full) [3-Tropanyl-indole-3-carboxylate hydrochloride],1.04
16,N[C@@H](Cc1c[nH]c2ccccc12)C(=O)O [L-Tryptophan],0.904
17,CNCC[C@@H](Oc1ccccc1C)c1ccccc1 [Atomoxetine HCl],1.02
18,O=C(c1ccc(F)cc1)C1CCN(CCn2c(=O)[nH]c3ccccc3c2=O)CC1 [Ketanserin],0.968
19,O=C1Cc2cc(CCN3CCN(c4nsc5ccccc45)CC3)c(Cl)cc2N1 [Ziprasidone],0.987
20,CCc1nn(CCCN2CCN(c3cccc(Cl)c3)CC2)c(=O)n1CCOc1ccccc1 [Nefazodone hydrochloride],1.03

row,SMILES,cell viability
1,c1ccc2c(c1)CC(N1CCN(c3cccc4c3OCCO4)CC1)C2,0.835
2,COC(=O)[C@H]1[C@H]2C[C@@H]3c4[nH]c5cc(OC)ccc5c4CCN3C[C@H]2C[C@@H](OC(=O)c2cc(OC)c(OC)c(OC)c2)[C@@H]1OC [Reserpine],0.918
3,CNS(=O)(=O)CCc1ccc2[nH]cc(C3CCN(C)CC3)c2c1 [Naratriptan hydrochloride],1.02
4,CCC(=O)c1c(O)cc(O)cc1O [Flopropione],0.95
5,Cc1cc2c(s1)Nc1ccccc1N=C2N1CCN(C)CC1 [Olanzapine],1.02 ± 0.042
6,Fc1ccc([C@@H]2CCNC[C@H]2COc2ccc3c(c2)OCO3)cc1 [Paroxetine HCl],1.02
7,O=C(c1ccc(F)cc1)C1CCN(CCn2c(=O)[nH]c3ccccc3c2=O)CC1 [Ketanserin tartrate],0.737
8,CC(C)c1cc(-c2ccc(F)c3ccccc23)nc(N)n1,1.05 and 0.845 and 0.897
9,COc1ccccc1N1CCN(CCCCN2C(=O)c3ccccc3C2=O)CC1 [NAN-190 hydrobromide],0.884
10,"CCN(CC)CCOC(=O)c1cc(Cl)c(N)cc1OC [SDZ-205,557 hydrochloride]",1.06
11,CN(C)CCCN1c2ccccc2CCc2ccc(Cl)cc21 [Clomipramine hydrochloride],0.987
12,CN1CCC[C@@H]1Cc1c[nH]c2ccc(CCS(=O)(=O)c3ccccc3)cc12 [Eletriptan HBr],0.983
13,Cc1nccn1CC1CCc2c(c3ccccc3n2C)C1=O (stereo not given) [Ondansetron hydrochloride],1.12
14,CN(C)CCCc1cc(C(=O)Nc2ccc(-c3ccncc3)cc2)ccc1O,0.993
15,CN1CC2c3ccccc3Oc3ccc(Cl)cc3C2C1 (stereo not given) [Asenapine Maleate],1.1
16,CN1CCc2c(c3ccccc3n2Cc2ccccc2)C1 [Mebhydrolin napadisylate],1.03
17,Cc1nc2n(c(=O)c1CCN1CCC(c3noc4cc(F)ccc34)CC1)CCCC2 [Risperidone],0.99
18,Cc1cnc(CNCC2(F)CCN(C(=O)c3ccc(F)c(Cl)c3)CC2)nc1,0.989
19,CN(C)[C@@H]1CCc2[nH]c3ccc(NC(=O)c4ccc(F)cc4)cc3c2C1,0.693
20,COc1cc(/C=C/C(=O)O)ccc1O [Sodium ferulic],0.909
